# Test results taken from PMC8384837, “Expanding the binding specificity for RNA recognition by a PUF domain”.
# How the values were obtained:
# Assay in all cases: yeast three-hybrid, YBZ-1, SC-Leu-His + 0.5 mM 3-AT, 4 days
# Details in all cases: tags: N-Gal4 AD-HA kept; label: inside an RPR1-promoter hybrid RNA with tandem MS2 sites; ssRNA
# PUM1 PUF domain R5-KQW = PUM1 PUF domain R5-KQW (Homo sapiens, UniProt Q14671 828-1176, C1007K;R1008Q;Q1011W)
# Outline: (§1)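 Pumilio-1 PUF domain libraries, randomized (NNK) at the three base-contacting residues of each repeat, were co-expressed with matching RNA elements from a centromeric plasmid in strain YBZ-1 (LexA–MS2 coat fusion, HIS3 reporter). Transformants were plated on SC-Leu (input) and SC-Leu-His + 0.5 mM 3-AT (selection) for four days, and repeat regions were PCR-amplified and Illumina-sequenced. The interaction score is the log2 change in variant frequency from input to selection, with pseudocount 1 where absent.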
# PUM1 PUF domain R5-WWQ = PUM1 PUF domain R5-WWQ (Homo sapiens, UniProt Q14671 828-1176, C1007W;R1008W)
# Outline: as §1
# PUM1 PUF domain R5-QAR = PUM1 PUF domain R5-QAR (Homo sapiens, UniProt Q14671 828-1176, C1007Q;R1008A;Q1011R)
# Outline: as §1
# PUM1 PUF domain R1-KWV = PUM1 PUF domain R1-KWV (Homo sapiens, UniProt Q14671 828-1176, S863K;R864W;Q867V)
# Outline: as §1
# PUM1 PUF domain R5-EWD = PUM1 PUF domain R5-EWD (Homo sapiens, UniProt Q14671 828-1176, C1007E;R1008W;Q1011D)
# Outline: as §1
# PUM1 PUF domain R6-QWL = target: T1, PUM1 PUF domain R6-QWL (Homo sapiens, UniProt Q14671 828-1176, N1043Q;Y1044W;Q1047L)
# T1 sequence: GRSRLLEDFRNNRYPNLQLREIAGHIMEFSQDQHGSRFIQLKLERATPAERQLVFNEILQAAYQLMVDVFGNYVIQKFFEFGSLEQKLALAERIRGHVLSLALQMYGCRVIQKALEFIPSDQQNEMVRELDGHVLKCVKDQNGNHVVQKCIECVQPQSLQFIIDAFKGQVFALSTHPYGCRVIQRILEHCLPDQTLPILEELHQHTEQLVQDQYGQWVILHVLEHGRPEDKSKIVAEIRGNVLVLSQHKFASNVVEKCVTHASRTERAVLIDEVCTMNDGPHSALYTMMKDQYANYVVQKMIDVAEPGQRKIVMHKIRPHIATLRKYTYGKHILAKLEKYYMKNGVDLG
# Outline: as §1
# PUM1 PUF domain R8-GWH = PUM1 PUF domain R8-GWH (Homo sapiens, UniProt Q14671 828-1176, N1122G;Y1123W;Q1126H)
# Outline: as §1
# PUM1 PUF domain R2-RKQ = PUM1 PUF domain R2-RKQ (Homo sapiens, UniProt Q14671 828-1176, N899R;Y900K)
# Outline: as §1
# PUM1 PUF domain R5-PHR = PUM1 PUF domain R5-PHR (Homo sapiens, UniProt Q14671 828-1176, C1007P;R1008H;Q1011R)
# Outline: as §1
# PUM1 PUF domain R4-RMS = PUM1 PUF domain R4-RMS (Homo sapiens, UniProt Q14671 828-1176, N971R;H972M;Q975S)
# Outline: as §1
sequence,measurement,setting,value
GGCUAGAACUAGUGGAUCCCCCGGCGCCCGGCGGCUCGAGCCCGGGUAAGUGUUAAUAGUCUGCAUGCCGCCGGGCGCCAUGCCUGCAGGUCGACUCUAGAAAACAUG,binding signal,PUM1 PUF domain R5-KQW,2.43 log2 enrichment (interaction score)
same,binding signal,PUM1 PUF domain R5-WWQ,2.93 log2 enrichment (interaction score)
same,binding signal,PUM1 PUF domain R5-QAR,3.17 log2 enrichment (interaction score)
GGCUAGAACUAGUGGAUCCCCCGGCGCCCGGCGGCUCGAGCCCGGGUAAGUGUAAAUCGUCUGCAUGCCGCCGGGCGCCAUGCCUGCAGGUCGACUCUAGAAAACAUG,binding signal,PUM1 PUF domain R1-KWV,5.68 log2 enrichment (interaction score)
GGCUAGAACUAGUGGAUCCCCCGGCGCCCGGCGGCUCGAGCCCGGGUAAGUGUGAAUAGUCUGCAUGCCGCCGGGCGCCAUGCCUGCAGGUCGACUCUAGAAAACAUG,binding signal,PUM1 PUF domain R5-WWQ,2.01 log2 enrichment (interaction score)
same,binding signal,PUM1 PUF domain R5-EWD,2.28 log2 enrichment (interaction score)
GGCUAGAACUAGUGGAUCCCCCGGCGCCCGGCGGCUCGAGCCCGGGUAAGUGUAAAUGGUCUGCAUGCCGCCGGGCGCCAUGCCUGCAGGUCGACUCUAGAAAACAUG,binding signal,PUM1 PUF domain R1-KWV,0.79 log2 enrichment (interaction score)
GGCUAGAACUAGUGGAUCCCCCGGCGCCCGGCGGCUCGAGCCCGGGUAAGUGAAAAUAGUCUGCAUGCCGCCGGGCGCCAUGCCUGCAGGUCGACUCUAGAAAACAUG,binding signal,PUM1 PUF domain R6-QWL,4.43 log2 enrichment (interaction score)
GGCUAGAACUAGUGGAUCCCCCGGCGCCCGGCGGCUCGAGCCCGGGUAAGCGUAAAUAGUCUGCAUGCCGCCGGGCGCCAUGCCUGCAGGUCGACUCUAGAAAACAUG,binding signal,PUM1 PUF domain R8-GWH,3.5 log2 enrichment (interaction score)
GGCUAGAACUAGUGGAUCCCCCGGCGCCCGGCGGCUCGAGCCCGGGUAAGUGUAAAGAGUCUGCAUGCCGCCGGGCGCCAUGCCUGCAGGUCGACUCUAGAAAACAUG,binding signal,PUM1 PUF domain R2-RKQ,2.92 log2 enrichment (interaction score)
GGCUAGAACUAGUGGAUCCCCCGGCGCCCGGCGGCUCGAGCCCGGGUAAGUGUAAAUAGUCUGCAUGCCGCCGGGCGCCAUGCCUGCAGGUCGACUCUAGAAAACAUG,binding signal,PUM1 PUF domain R5-PHR,2.42 log2 enrichment (interaction score)
same,binding signal,PUM1 PUF domain R4-RMS,4.65 log2 enrichment (interaction score)
GGCUAGAACUAGUGGAUCCCCCGGCGCCCGGCGGCUCGAGCCCGGGUAAGUGUCAAUAGUCUGCAUGCCGCCGGGCGCCAUGCCUGCAGGUCGACUCUAGAAAACAUG,binding signal,PUM1 PUF domain R5-KQW,4.59 log2 enrichment (interaction score)
same,binding signal,PUM1 PUF domain R5-QAR,4.51 log2 enrichment (interaction score)
